# The panel holds about 83,000 compounds, 20% with a hit somewhere; the sample as a whole holds those more often.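 Percent growth is the endpoint: 0 to 100 indicates growth inhibition (40 means 60% inhibition), 0 means no net growth, and negative values indicate cell death.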 Values without a mark were called inactive. Activity calls are given as the source filed them.
# Test system: MDA-MB-435 melanoma
# Experiment: NCI-60 one-dose screen, 48 h (100 = growth as untreated, 0 = no growth, -100 = all killed)
# Conditions: 10 µM unless noted
# Method: Growth inhibition of the MDA-MB-435 human Melanoma tumor cell line is measured as a screen for anti-cancer activity. Cells are grown in 96 well plates and exposed to the test compound for 48 hours. Compounds are tested at a single concentration, which is 10^-5 M for most compounds. The reported endpoint is percent growth (GI% or GIPRCNT), where numbers from 0 - 100% represent growth inhibition, and numbers from -100% - 0 represent cell death. For example, a value of 40 represents 60% growth inhibition. A value of 0 means no net growth occurred over the course of the experiment. A value of -40 indicates 40% of cells at the beginning of the experiment died by the end of the experiment. A value of -100 means all cells are dead at the end of the experiment.
# NCI-60 Human Tumor Cell Lines Screen was performed using the standard one-dose NCI protocol, which is described in more detail at https://dtp.cancer.gov/discovery_development/nci-60/default.htm.
# Compounds with GIPRCNT values below 10 were considered active. Activity score was based on GIPRCNT using the following formula: […]
# Score is 0 for GIPRCNT values of 100 or above, 50 for GIPRCNT values of 0, and 100 for GIPRCNT values of -100.
row,SMILES,growth
1,Cc1cccc(C)c1NC(=O)Nc1ccccc1,105%
2,CC/C(=C(/c1ccc(Cl)cc1)c1ccc(OCCN2CCCC2)cc1)c1ccccc1,60.2%
3,COc1cc2c(cc1-c1c(C)noc1C)ncc1nc(C3CCOCC3)n(C3CCC(OC(F)F)CC3)c12 (stereo not given),48.9%
4,O=C1C=CC2(O)OC(c3ccccc3)CC(=O)C2=C1O (stereo not given),87.7%
5,CCN1CCN(c2nc(NNC(=O)c3ccc(OC)cc3)nc(N3CCN(C(c4ccccc4)c4ccccc4)CC3)n2)CC1,18.3%
6,COc1cc(/C=C2\CN(S(=O)(=O)c3ccc(C)cc3)C/C(=C\c3cc(CN4CCCC4)c(O)c(OC)c3)C2=O)cc(CN2CCCC2)c1O,-76.8% (active)
7,Fc1ccc(/C=C/c2cc(/C=C/c3ccc(F)cc3)n(-c3cc(F)cc(F)c3)n2)cc1,103%
8,COc1ccc(NC(=O)c2sc3nc(C)c(C(=O)c4ccccc4)cc3c2N)cc1,98%
9,CCOc1ccccc1NC(=O)CCC(=O)OC,102%
10,O=C1/C(=C/c2cccc([N+](=O)[O-])c2)COc2ccc(O)c(O)c21,-33.4% (active)
11,N#Cc1c(-c2ccc(Cl)cc2)nc(NN=Cc2cccc(Cl)c2)nc1N1CCOCC1,92%
12,COc1ccc(/C=N\NC(=O)c2ccc3nc(-c4ccc(Cl)cc4)[nH]c3c2)cc1,68.5%
13,CCOC(=O)CC1CSC(N/N=C/c2ccc(O)cc2)=N1 (stereo not given),103%
14,Clc1nc(N2CCC[N+]3(CC2)CC[N+]2(CCCNCC2)CC3)nc(N2CCC[N+]3(CC2)CC[N+]2(CCCNCC2)CC3)n1 (stereo not given),90%
15,COC1CC(O)C2=C(CC3C(/C(C)=C\CC=C(C)C)CCC3(C)O2)C1=O (stereo not given),109%
16,C/C=C(/C)C(=O)O[C@@H]1CC(C)(C)CC2C34OC(=O)[C@@]21CC[C@@]3(C)[C@]1(C)CCC2C(C)(C)C(=O)CC[C@]2(C)C1C[C@@H]4O (stereo not given in full),70.9%
17,CCCCCC(C)(O)C(C(=O)O)c1ccccc1 (stereo not given),107%
18,CCN1CCN(CCOc2ccc(CNc3ccc4nc(CCC5CCCCC5)[nH]c4c3)cc2)CC1,-17.8% (active)
19,CCCCCCCCCCCCCC[n+]1ccc2c(C)c3c(c(C)c2c1)c1cc(O)ccc1n3CC,-92.6% (active)
20,COc1ccc(S(=O)(=O)N(C)c2oc(-c3ccc(Cl)cc3)nc2C#N)cc1,-3.32% (active)

row,SMILES,growth
1,Cc1ccc(-c2nc(C#N)c(S(=O)(=O)n3nc(C)cc3N)o2)cc1,96.2%
2,CCCCC#Cc1c(I)n(C2OC(CO[Si](C)(C)C(C)(C)C)C3OC(C)(C)OC32)c(=O)[nH]c1=O (stereo not given),82.9%
3,NS(=O)(=O)Oc1cccc(-c2nc3sccn3c2-c2ccccc2)c1,3.29% (active)
4,Nc1ccc(N)c2c1C(=O)c1cccc([N+](=O)[O-])c1C2=O,67.3%
5,COc1cc2cc(Oc3ccc(NC(=O)Nc4ccc(F)c(C(F)(F)F)c4)cc3)c(C)nc2cc1OCCN1CCCCC1,-92.5% (active)
6,COc1ccc(-c2nc(SCCC(C)C)nc(N/N=C(/C)c3ccc(N)cc3)c2C#N)cc1,104%
7,O=C(Nc1ccc(Cl)cc1)C1=NCCCCN1,72.6%
8,COc1cc(/C=C/C(=O)c2ccc(-n3cc(CN4CCN(c5cc6c(cc5F)c(=O)c(C(=O)O)cn6C5CC5)CC4)nn3)cc2)cc(OC)c1OC,81.9%
9,COC(=O)[C@@H](Cc1c[nH]c2ccccc12)NC[C@@H](O)CN1C(=O)/C(=C\c2cc(OC)c(OC)c(OC)c2)c2ccccc21,56.1%
10,COC(=O)CCc1c(/C=C2\N=C(c3ccc[nH]3)C=C2OC)[nH]c(C)c1C(=O)OCc1ccccc1,2.53% (active)
11,O=C(Nc1ccc(Oc2cccc(F)c2)c(Cl)c1)c1cnccn1,-21.2% (active)
12,C=C(C)Cn1c(SCC(=O)c2cccs2)nc2sc3c(c2c1=O)CCCC3,56%
13,COc1cc(/C=C2\C(=O)N(CCOc3cc(O)c4c(=O)cc(-c5ccccc5)oc4c3)c3ccccc32)cc(OC)c1O,-40.2% (active)
14,COc1ccc(C(=O)/C=C/Nc2cc(-c3ccccc3)nn2-c2ccccc2)cc1,99.2%
15,COc1ccc(Cn2cc3c(c2)-c2oncc2CC3)cc1,-40.8% (active)
16,Cc1oc2ccc(O)c(CN3CCCCCC3)c2c1C(=O)Nc1ccc(C(F)(F)F)cc1,58.2%
17,CC(C)(C)n1cc(-c2ccnc(NCCNS(=O)(=O)c3ccc(Br)cc3)c2)c(-c2cccc(O)c2)n1,28.1%
18,COc1cc2c(c(OC)c1OC)CCC(c1cccc(C(=O)Nc3ccc([N+](=O)[O-])cc3)c1)O2 (stereo not given),54.5%
19,O=C(CSc1nnc(-c2cc(-c3ccc(Cl)cc3)nc3ccccc23)n1-c1ccccc1)Nc1ccc(Cl)cc1,102%
20,FC(F)(F)c1cccc(-c2nnn(Cc3cc(-c4cccc(Cl)c4)no3)n2)c1,105%
